ST2 inh – IL1RL1 inhibition | AID 1259354 | Q01638 | inhibition, % for hits at 17 µM | AlphaLISA ST2-Fc/biotin-IL-33 interaction, 1 h | 78,000 tested, 2.3% active; in the data active = inhibition above about 30%
Target sequence (Q01638 whole entry, looked up): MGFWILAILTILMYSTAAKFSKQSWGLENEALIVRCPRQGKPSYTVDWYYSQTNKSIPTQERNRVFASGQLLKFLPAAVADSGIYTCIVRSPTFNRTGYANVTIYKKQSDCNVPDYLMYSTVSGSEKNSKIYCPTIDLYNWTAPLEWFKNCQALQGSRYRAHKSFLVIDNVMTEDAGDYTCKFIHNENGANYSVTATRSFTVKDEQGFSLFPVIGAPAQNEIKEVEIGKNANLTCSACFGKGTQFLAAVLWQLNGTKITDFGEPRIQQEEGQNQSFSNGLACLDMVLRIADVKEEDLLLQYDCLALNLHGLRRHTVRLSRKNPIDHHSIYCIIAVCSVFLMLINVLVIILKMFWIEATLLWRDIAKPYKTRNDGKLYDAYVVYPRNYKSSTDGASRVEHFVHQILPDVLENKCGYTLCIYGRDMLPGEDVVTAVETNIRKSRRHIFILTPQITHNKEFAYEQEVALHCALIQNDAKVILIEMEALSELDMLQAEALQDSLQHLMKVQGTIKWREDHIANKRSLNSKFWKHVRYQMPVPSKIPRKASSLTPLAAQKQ
Active calls of the source: *; i = inactive; ! = not active in a repeat. The sample as a whole holds a higher share of hits than the screen did.

SMILES	ST2 inh
CCCCS(=O)(=O)NC1=NCN(c2ccc(Cl)cc2)CN1	i
Cc1ccc(N2C(=O)C(C)SC23C(=O)Nc2ccccc23)cc1 (configuration not stated)	i
Cc1ccc(C(=O)N2CCc3c(c(C(=O)N4CCNC(=O)C4)nn3CCCc3ccccc3)C2)s1	30.0%*
Cc1ccc(-c2csc(=Nc3ccccc3)n2CCCN(C)C)cc1	42.0%*
Cc1cccc(N(CC(=O)Nc2ccc(F)cc2)S(=O)(=O)c2ccccc2)c1C	38.0%*
CCOc1ccccc1NC(=O)N(Cc1ccncc1)C1CCN(C)CC1	i
C=CCNC(=O)Nc1nc2c(s1)C[C@]1(C)CC[C@@H]3[C@H](OC(=O)[C@H]3C)[C@H]1[C@@H]2C	34.0%*
COc1ccc(N2C(=O)CC(Sc3ccccc3C(=O)O)C2=O)cc1 (configuration not stated)	i
CCOc1ccc(S(=O)(=O)Nc2ccc(OC)cc2)c2cccnc12	i
CN(CCNC(=O)Cc1ccccn1)S(C)(=O)=O	i
CCN(CC)c1ccc(C2C(C#N)=C(N)Oc3n[nH]c(C)c32)cc1 (configuration not stated)	i
Cc1ccn2c(NC3CCCC3)c(-c3ccccn3)nc2c1	38.0%*
Cc1ccc(N=Cc2nc(-c3ccccc3)oc2O)c(Br)c1	i
CCN1CCN(C(=O)c2cc(=O)c3ccccc3o2)C(C)C1=O (configuration not stated)	i
COc1ccc2cc3cc(C(=O)NCCCN4CCN(Cc5ccccc5)CC4)oc3nc2c1	i
Cc1cc(=O)c2c(O)c3c(cc2o1)O[C@H](C(C)(C)O)C3	i
O=c1oc(-c2ccccc2Cl)nc2sc3c(c12)CCC3	45.0%*
CCCOC1CCCN(C(=O)c2cc(Cn3nc(C)cc3C)[nH]n2)C1 (configuration not stated)	i
CC1=CC(=O)C=C(C)C1=NOC(=O)c1ccc([N+](=O)[O-])cc1[N+](=O)[O-]	i
O=C1C[C@H]2CC[C@@H](CN1)N2C(=O)Cc1ccc(NC(=O)C2CC2)cc1	43.0%*
Cc1cccc(C)c1NC(=O)c1cc2c(=O)n3cccc(C)c3nc2s1	i
COc1ccc(-c2ncnn2-c2sc3c(c2C#N)CCCCC3)cc1OC	44.0%*
Cc1c(C(=O)N2CCCCCC2)oc2ccc(S(=O)(=O)N3CC(C)CC(C)C3)cc12 (configuration not stated)	i
O=C(CN1CCCN(Cc2ccccc2)S1(=O)=O)Nc1ccc2c(c1)OCCO2	i
CCC1CCCCN1CCCNC(=O)c1cc2cc3ccc(OC)cc3nc2o1 (configuration not stated)	i
SMILES	ST2 inh
CC(C)NC(=O)CNC(=O)Cn1ccc2ccccc2c1=O	i
COc1ccc(C(=O)N2CCN=C2SCc2ccc(Br)cc2)cc1	i
CC(=O)Nc1ccccc1-c1ccc(C)o1	i
CCCc1cc(NCC2CNCCOC2)nc(C)n1 (configuration not stated)	i
COc1cc(/C=C/c2c([N+](=O)[O-])c(=O)n(C)c(=O)n2C)ccc1OCc1ccccc1	i
COc1ccc(C2=NN(S(=O)(=O)c3ccccc3)C(c3ccc(C)cc3)C2)cc1OC (configuration not stated)	i
CCC(=O)Nc1c(C)ccc2nsnc12	i
COc1cc(C2Oc3ccccc3C=C2[N+](=O)[O-])ccc1OCc1ccccc1 (configuration not stated)	46.0%*
Cc1cccc(CC(=O)N(C)CC2Cc3ccccc3O2)c1 (configuration not stated)	i
CCNC(=O)O[C@@H]1CO[C@H]2[C@@H]1OC[C@@H]2NC(=S)Nc1cccc(C#N)c1	92.0%*
Cc1cc2c(cc1S(=O)(=O)N1CCCC1C(=O)N1CCc3ccccc31)OCC(=O)N2 (configuration not stated)	i
COc1cc2c(c(O)c1OC)CC(=O)CCC2	i
O=C(CCS(=O)(=O)c1cccc2nsnc12)NCc1ccco1	i
COc1ccccc1CCCNc1nc(C)nc2c1cnn2C	i
O=C(NCc1ccc2c(c1)OCO2)c1ccccc1I	i
O[C@@H]1CN(Cc2cncn2Cc2ccccc2)CC[C@H]1c1ccc(F)cc1	i
CCc1cccc(NC(=O)c2ccccc2Br)c1	i
C[C@@H]1C(=O)O[C@H]2[C@H]1CC[C@@]1(C)Cc3sc(Nc4cccnc4)nc3[C@@H](C)[C@H]21	36.0%*
COc1ccc(S(=O)(=O)Nc2ccc(Oc3ccc(Cl)cc3)cc2)cc1	i
Cc1[nH]n(-c2ccccc2)c(=O)c1C=Nc1cccc(N)c1	i
COc1ccc(CCNC(=O)Nc2nc(C)n(C)n2)cc1	i
CN(CCC1CCCCO1)C(=O)c1ccc2oc(Cc3ccc(Cl)cc3)nc2c1 (configuration not stated)	i
COc1ccc(O)c(C(=O)CC(=O)c2ccccc2)c1	32.0%*
Cc1ccc(-n2c(=O)c3c4c(sc3n(CC(=O)N3CCCC3)c2=O)CCC4)cc1C	i
COc1ccc(-c2csc(/C(C#N)=C/c3ccccc3Cl)n2)cc1	42.0%*
SMILES	ST2 inh
CC(C)CNC(=O)c1cc2c(=O)n3ccccc3nc2n1C	i
Cc1nc(N2CCOCC2)c2c(C)c(C(=O)N3CCN(c4ccccn4)CC3)sc2n1	i
Cc1ccc(NS(=O)(=O)c2ccc3c(c2)CCN3C(=O)C2CC2)cc1F	i
COc1ccc(N(C(=O)c2cccc(Br)c2)C2C=CS(=O)(=O)C2)c(OC)c1 (configuration not stated)	i
Brc1cnc2nc(COc3ccccc3)[nH]c2c1	35.0%*
CCC(=O)N1CCc2cc(Br)cc(S(=O)(=O)Nc3ccc(OC)cc3)c21	i
CC(=O)N1CCN(c2ncccc2CNC(=O)Cc2c(C)[nH]c3ccccc23)CC1	i
CCc1ccc(N=Cc2cccc([N+](=O)[O-])c2O)cc1	i
COc1ccc(-c2cc(NCc3cccnc3)nc3[nH]ccc23)cn1	i
Oc1oc(-c2ccccc2F)nc1C=Nc1ccc(Cl)cn1	32.0%*
O=C(Nc1ccc(N=Cc2ccc(O)c(O)c2)cc1)c1ccc(F)cc1	i
Cc1nn(C)cc1-c1ccnc(NCCCn2ccnc2C(C)C)n1	i
CC1=C(C(=O)OCc2ccccc2)C(c2ccc(Cl)cc2)n2ncnc2N1 (configuration not stated)	i
O=C(c1ccccc1F)N1CCN=C1SCc1ccccc1Cl	i
O=C1N/C(=C\c2ccc(Cl)cc2)C(=O)N1Cc1ccc(Cl)cc1	i
O=C(CN1CCCCC1)Nc1ccc(Br)cc1	i
CCC(C)c1ccc(NC(=O)c2ccccc2[N+](=O)[O-])cc1 (configuration not stated)	i
O=C(c1c(O)cc(O)cc1O)C(c1coc2cc(O)cc(O)c2c1=O)C(c1ccc(O)cc1)c1ccc(O)cc1 (configuration not stated)	i
CCOC(=O)CN1C(=O)CSc2ccc(S(=O)(=O)N(CC)CC)cc21	i
CC(NC(=O)CSC(=Nc1ccccc1)NC#N)C12CC3CC(CC(C3)C1)C2 (configuration not stated)	i
CCOc1cc(/C=C2/SC(=O)NC2=O)ccc1OCc1ccccc1	i
Cc1cccnc1CC(C)NC(=O)c1c(Cl)c(C(F)(F)F)nn1C (configuration not stated)	i
O=C(CN1CCCCCC1)N1CCCc2c1c(=O)oc1ccc(O)cc21	i
Nc1nc(-c2ccccc2)c(NC(=O)c2ccc(Cl)cc2)s1	i

Bioassay records as filed in PubChem BioAssay.
